This is an account of results in PubChem BioAssay.

Activity calls are given as the source filed them.

Assay [1] concerns Plasmodium falciparum Sir2 (PF13_0152, Sir2A). Briefly: pfSir2 binders on small-molecule microarrays, primary screen, biochemical, small-molecule microarray, 635 nm fluorescence (AID 1098).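 Note: score merges spot fluorescence intensity with its signal-to-noise ratio.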 The following applies: small-molecule microarray binding, fluorescence 635 nm; higher = more signal.
Assay [2] can be described thus: small-molecule microarray binders of probe aDKK1, primary screen, biochemical, biotinylated probe, 635/667 nm fluorescence (AID 1099).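 Note: score merges 667nm spot fluorescence with signal to noise across triplicate slides; reference of the scale not given here.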 The settings on record: higher = more signal.
Assay [3] in a line: small-molecule microarray binders of probe aCHRDL2, primary screen, biochemical, biotinylated probe, 635/667 nm fluorescence (AID 1100). The following applies: higher = more signal.
The nature of assay [4]: splicing luciferase reporter signal modulators, primary screen, spliceosome inhibition project, cell-based, HEK293, splice +/- reporter (AID 1101).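 Note: HEK293 cells carrying a splicing-competent luciferase reporter gene; test concentration not given here.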 The following applies: luminescence, 24 h, higher = more signal, called active from +8 up or from −8 down. (In a reporter assay the amount or activity of a reporter protein is the signal.)
Assay [5] deals with Fibroblast growth factor 10 (Homo sapiens) (UniProt O15520). Briefly: FGF10 binders on small-molecule microarrays, primary screen, biochemical, small-molecule microarray, 635 nm fluorescence (AID 1102). The settings on record: FGF10 binding, fluorescence 635 nm, higher = more signal.
Chain of Fibroblast growth factor 10 (Homo sapiens) (O15520 whole entry, looked up): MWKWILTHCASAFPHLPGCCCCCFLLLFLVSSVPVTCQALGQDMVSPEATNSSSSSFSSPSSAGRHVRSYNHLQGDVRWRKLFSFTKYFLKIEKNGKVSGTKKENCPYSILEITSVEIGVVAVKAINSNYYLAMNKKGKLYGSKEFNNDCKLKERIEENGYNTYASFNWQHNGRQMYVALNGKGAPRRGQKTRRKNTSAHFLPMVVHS
Assay [6] concerns glycogen synthase kinase-3 (GSK3A per assay name; protocol says GSK3B). Briefly: GSK3 binders on small-molecule microarrays, primary screen, biochemical, small-molecule microarray, 635 nm fluorescence, GSK3A (AID 1103). Note: the record names both GSK3A and GSK3B. The settings on record: small-molecule microarray binding, fluorescence 635 nm; higher = more signal.
Assay [7] has as its target Epidermal growth factor receptor (Homo sapiens) (UniProt P00533). Briefly: EGFR binders on small-molecule microarrays, primary screen, biochemical, small-molecule microarray, 635 nm fluorescence (AID 1104).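 Note: score merges 667 nm emission intensity with spot signal to noise over triplicate slides.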 The following applies: EGFR binding, higher = more signal.
Assay [8] deals with Follistatin-related protein 3 (Homo sapiens) (UniProt O95633). Briefly: FSTL3 binders on small-molecule microarrays, primary screen, biochemical, small-molecule microarray, 635 nm fluorescence (AID 1105).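 Note: score merges emission near 667 nm and signal to noise per printed spot across three slides.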 The settings on record: FSTL3 binding, higher = more signal.
Chain of Follistatin-related protein 3 (Homo sapiens) (O95633 whole entry, looked up): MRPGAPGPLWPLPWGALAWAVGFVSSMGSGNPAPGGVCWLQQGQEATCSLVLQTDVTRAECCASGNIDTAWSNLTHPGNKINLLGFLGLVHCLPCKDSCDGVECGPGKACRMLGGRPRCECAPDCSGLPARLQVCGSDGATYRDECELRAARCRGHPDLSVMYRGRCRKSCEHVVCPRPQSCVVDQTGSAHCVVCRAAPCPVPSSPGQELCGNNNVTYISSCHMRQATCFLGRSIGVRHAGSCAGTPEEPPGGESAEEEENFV
In assay [9] the target is Dickkopf-related protein 1 (Homo sapiens) (UniProt O94907). Briefly: DKK1 binders on small-molecule microarrays, primary screen, biochemical, small-molecule microarray, 635 nm fluorescence scan (AID 1106).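 Note: score merges emission near 667 nm with signal to noise over three replicate slides.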 The settings on record: DKK1 binding, higher = more signal.
Chain of Dickkopf-related protein 1 (Homo sapiens) (O94907 whole entry, looked up): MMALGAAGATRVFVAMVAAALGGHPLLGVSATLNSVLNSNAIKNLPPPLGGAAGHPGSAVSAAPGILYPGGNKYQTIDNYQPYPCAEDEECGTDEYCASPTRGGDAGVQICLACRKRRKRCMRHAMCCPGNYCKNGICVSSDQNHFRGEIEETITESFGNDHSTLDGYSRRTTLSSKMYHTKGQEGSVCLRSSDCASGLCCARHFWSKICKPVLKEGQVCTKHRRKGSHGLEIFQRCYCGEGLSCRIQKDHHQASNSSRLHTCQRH
For assay [10], the system named is Inhibin beta A chain (activin A). Briefly: INHBA (activin A) binders on microarrays, primary screen, biochemical, small-molecule microarray, 635 nm fluorescence scan (AID 1107).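 Note: mouse activin A protein probed at 4.33 µg/mL on printed slides; score merges bound-protein fluorescence near 667 nm with spot signal-to-noise.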 The following applies: small-molecule microarray binding, higher = more signal.

Chain of Epidermal growth factor receptor (Homo sapiens) (P00533 whole entry, looked up): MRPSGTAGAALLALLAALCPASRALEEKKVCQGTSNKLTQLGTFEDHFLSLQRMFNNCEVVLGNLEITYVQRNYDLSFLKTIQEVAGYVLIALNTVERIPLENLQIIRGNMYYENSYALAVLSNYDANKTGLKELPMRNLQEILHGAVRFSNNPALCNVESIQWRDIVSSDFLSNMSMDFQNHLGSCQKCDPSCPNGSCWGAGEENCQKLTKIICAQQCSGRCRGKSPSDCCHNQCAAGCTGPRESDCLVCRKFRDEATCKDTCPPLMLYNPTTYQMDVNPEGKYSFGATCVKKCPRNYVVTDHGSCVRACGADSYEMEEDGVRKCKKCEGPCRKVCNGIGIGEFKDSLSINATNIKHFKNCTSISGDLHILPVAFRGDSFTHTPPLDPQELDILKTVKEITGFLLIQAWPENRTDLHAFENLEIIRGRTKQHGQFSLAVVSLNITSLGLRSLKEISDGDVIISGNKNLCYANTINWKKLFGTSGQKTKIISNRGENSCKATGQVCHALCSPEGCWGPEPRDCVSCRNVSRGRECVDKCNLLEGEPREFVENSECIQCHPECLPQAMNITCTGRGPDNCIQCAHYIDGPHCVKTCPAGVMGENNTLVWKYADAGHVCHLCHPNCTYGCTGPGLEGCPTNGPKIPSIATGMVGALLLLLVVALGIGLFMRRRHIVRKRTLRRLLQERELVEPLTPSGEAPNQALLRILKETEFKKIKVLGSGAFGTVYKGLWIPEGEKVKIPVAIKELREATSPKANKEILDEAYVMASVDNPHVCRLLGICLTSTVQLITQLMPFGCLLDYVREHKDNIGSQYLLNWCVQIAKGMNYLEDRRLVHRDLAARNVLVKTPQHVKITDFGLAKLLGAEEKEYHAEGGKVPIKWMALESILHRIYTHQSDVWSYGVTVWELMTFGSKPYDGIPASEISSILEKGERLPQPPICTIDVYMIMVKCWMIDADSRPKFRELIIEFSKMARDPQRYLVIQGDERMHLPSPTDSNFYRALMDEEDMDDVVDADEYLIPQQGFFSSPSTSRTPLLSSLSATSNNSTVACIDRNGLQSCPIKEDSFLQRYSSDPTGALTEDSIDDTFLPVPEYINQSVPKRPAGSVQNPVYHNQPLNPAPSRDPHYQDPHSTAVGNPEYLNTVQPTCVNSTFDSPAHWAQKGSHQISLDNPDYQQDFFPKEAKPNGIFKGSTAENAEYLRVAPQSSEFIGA

For the compound `C=CCN1C(=O)[C@@]2(O[C@@H](CCn3cc([C@H](O)c4ccccc4)nn3)[C@H]([Si](C)(C)c3ccc(OC)cc3)[C@H]2C)c2cc(NC(=O)c3ccc(OC)cc3)ccc21`, the composite z-score was 0.185 in assay [1]; 0.041 in [2]; 0.143 in [3]; -0.0229 in [5]; 0.0579 in assay [6]; -0.128 in assay [7]. Further, the composite z-score in assay [8] stood at 0.382; in [9], 0.183; in [10], 1.07. Besides, in [4], the z-score is -0.345 (inactive).

As for `CN1C(=O)C2C=CC(C(O)c3ccc(F)cc3)N(N3CCCCC3)C2C1=O` (stereo not given), the composite z-score in assay [1] was 1.56; in assay [2], 1.3; in assay [3], 1.33; in assay [5], 0.252; in assay [6], 0.432; in [7] it was -0.406. For the same compound, the composite z-score in assay [8] was -0.0733; in assay [9] it was -1.3; in assay [10] it was 1.23. The z-score in assay [4] is 0.981 (inactive).

For `O=C1CSC(c2cccc([N+](=O)[O-])c2)N1c1ccccc1` (stereo not given), the composite z-score in assay [1] is -0.125; in assay [2] it was 0.136; in [3], -0.342; in assay [5], 0.523; in assay [6], 0.401; in assay [7], 0.354. The composite z-score in [8] worked out at 0.404; in assay [9] it was 0.661; in [10], 0.154. The z-score in [4] was 0.187 (inactive).

As to `CCOC(=O)C1=CC[C@@H](c2cccc(Br)c2)N(S(=O)(=O)c2ccc(C)cc2)[C@H]1c1ccc([N+](=O)[O-])cc1`, the composite z-score in [1] was 1.47; in assay [2] it was 0.448; in assay [3], -0.0145; in assay [5], 1.2; in assay [6], 0.356; in [7], 0.877. In addition, the composite z-score in assay [8] came to 1.32; in [9] it was 0.82; in assay [10], 0.784. Further, the z-score in [4] is -0.183 (inactive).

Turning to `NCCCCCCNC(=O)[C@H]1C[C@H]2C(=O)N3CCC[C@H]3C(=O)N2[C@H]1c1ccc(O)cc1`, the composite z-score in [1] worked out at 1.22; in [2] it was 0.0237; in [3], 0.134; in assay [5], 0.264; in assay [6], 0.572; in assay [7], 0.386. In addition, the composite z-score in assay [8] stood at 0.747; in assay [9], 0.735; in assay [10], 0.977. The z-score in [4] is 0.089 (inactive).

With `C=C(COC)C(=O)CC[C@H](OC(=O)c1ccccc1-c1ccccc1C(=O)O)c1ccc(OCCO)cc1`, the composite z-score is 1.53 in assay [1]; -0.203 in assay [2]; 0.0518 in assay [3]; 1.35 in assay [5]; 0.667 in [6]; -0.237 in assay [7]. Further, the composite z-score in assay [8] stood at 1.05; in [9] it was 0.701; in assay [10], 1.1. In addition, the z-score in assay [4] was 0.287 (inactive).

Consider `CC(=O)NCCCC[C@@H]1NC(=O)[C@@H]2C[C@H](C(=O)NCCCC[N+](C)(C)C)[C@H](c3cccc(OCCO)c3)N2C1=O`, for which the composite z-score in assay [1] was 1.08; in assay [2], -0.11; in assay [3], 0.275; in assay [5], 0.766; in assay [6], -0.57; in [7], -0.734. The composite z-score was 1.02 in [8], 0.232 in assay [9] and -0.146 in [10]. Further, in assay [4], the z-score is 0.677 (inactive).

Turning to `CC(C)CCC[C@@H](C)[C@H]1CC[C@@]2(C)C3=C(CC[C@]12C)[C@@]1(C)CC[C@H](OC(=O)c2ccc(N)cc2)C(C)(C)C1CC3` (stereo not given in full), the composite z-score in [1] was 0.347; in [2], -0.285; in assay [3], -0.761; in assay [5], 0.331; in assay [6] it was 0.833; in assay [7], 0.614. Moreover, the results for the composite z-score in [8], in [9] and in [10] were 0.587, 1.4 and -0.023, respectively. Further, the z-score in [4] was -0.925 (inactive).

Regarding `NC(=O)[C@H]1[C@@H]2C(=O)O[C@@H](c3ccccc3)[C@@H](c3ccccc3)N2[C@@H](c2ccc(O)cc2)[C@]12C(=O)Nc1ccc(C#CC3(O)CCCCCC3)cc12`, the composite z-score in assay [1] turned out to be 1.37; in assay [2], 0.156; in assay [3] it was 0.0715; in assay [5] it was 1.36; in assay [6] it was 1.31; in assay [7], 0.53. Also, the composite z-score in assay [8] was determined as 1.42; in [9], 0.573; in assay [10], 0.593. For the same compound, the z-score in assay [4] is -1.32 (inactive).

Take `O=C1O[C@H](c2ccccc2)[C@H](c2ccccc2)N2[C@H]1[C@@H](C(=O)NC[C@H](O)c1ccccc1)[C@]1(C(=O)Nc3ccccc31)[C@H]2c1ccccc1OCCO`: the composite z-score was 1.61 in assay [1]; -0.0915 in assay [2]; 0.499 in assay [3]; 0.561 in assay [5]; 0.447 in assay [6]; 0.0728 in assay [7]. Besides, the composite z-score was 0.263 in assay [8], -0.0453 in assay [9] and 0.914 in [10]. For the same compound, the z-score in [4] is -2.06 (inactive).

With `C=CCOC(=O)[C@@H]1[C@H]2C(=O)O[C@H](c3ccccc3)[C@H](c3ccccc3)N2[C@H](c2ccc(OCCOC(=O)[C@@H]3C[C@@H]4C(=O)N5CCC[C@H]5C(=O)N4[C@@H]3c3cccc(OCCO)c3)cc2)[C@@]12C(=O)Nc1ccc(I)cc12`, the composite z-score in [1] is 1.04; in assay [2], -0.297; in assay [3], -0.121; in assay [5] it was 1.18; in assay [6], 1.12; in [7], 0.754. Further, the results for the composite z-score in [8], in [9] and in assay [10] were 1.11, 1.1 and 0.607, respectively. For the same compound, in assay [4], the z-score is -0.64 (inactive).

For `CN(C)CCCN1C(=O)[C@@]2(Cc3ccccc31)c1ccccc1C(=O)N(Cc1ccccc1)[C@H]2c1ccc(CO)cc1`, the composite z-score in assay [1] is 0.74; in [2] it was -0.152; in [3], 0.113; in assay [5] it was -0.622; in assay [6], 0.54; in [7], -0.306. For the same compound, the composite z-score in assay [8] was 0.408; in [9], 0.0366; in assay [10], 0.799. In assay [4], the z-score was -0.773 (inactive).

Turning to `C=C(COC)C(=O)CC[C@H](OC(=O)c1ccccc1-c1ccccc1C(=O)O)c1ccc(CO)o1`, the composite z-score in [1] was 0.806; in assay [2], -0.416; in assay [3] it was -0.479; in [5], 1.43; in [6], 0.645; in [7], -0.358. Besides, the composite z-score in [8] came out at 0.451; in assay [9], 0.532; in assay [10], 1.19. Also, the z-score in assay [4] is -0.0254 (inactive).

Take `CN1C(=O)C2C=CC(C(O)COCc3ccccc3)N(Nc3ccccc3)C2C1=O` (stereo not given): the composite z-score is 0.867 in assay [1]; -0.109 in assay [2]; 0.285 in assay [3]; 0.558 in assay [5]; 0.453 in assay [6]; 0.132 in [7]. Further, the composite z-score worked out at 1.06 in [8], 0.0378 in [9] and 1.18 in [10]. Further, the z-score in assay [4] is 1.43 (inactive).

Consider `C=CCC(OC(C)=O)[C@@H]1[C@@H](N(Cc2cc3ccccc3o2)C(=O)Cc2ccc(OC)cc2)c2cc(OCCCO)ccc2N1C(=O)c1ccc(-c2ccccc2)cc1` (stereo not given in full), for which the composite z-score in [1] is -0.297; in [2], 0.068; in assay [3], 0.63; in assay [5] it was -0.185; in assay [6], -0.158; in assay [7], -0.426. Besides, the composite z-score in [8] is -0.272; in assay [9], -0.45; in [10], 1.34. For the same compound, in assay [4], the z-score is -0.354 (inactive).

Take `CC(C)C(CO)N1C(=O)[C@@H]2[C@H]3C(=O)OCC=C[C@H]3OC23C=CCN(Cn2nnc4ccccc42)C(=O)[C@@H]13` (stereo not given in full): the composite z-score in assay [1] is 0.335; in [2], -0.374; in assay [3], 0.465; in assay [5] it was -0.777; in [6], -1.05; in [7], -0.851. Moreover, the composite z-score in [8] was -1.41; in assay [9] it was -1.18; in assay [10] it was -1.33. In addition, in [4], the z-score was 0.184 (inactive).
